A short description of experiment [1]: qHTS to identify inhibitors of the type 1 interferon - major histocompatibility complex class I in skeletal muscle: primary screen against the NCATS Pharmaceutical Collection (AID 1347407).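 Further: luminescence of HiBiT knocked into endogenous HLA-B as interferon-induced MHC class I level; on the % scale 0 is the no-effect control and ±100 the full control effect.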 A digest of the protocol: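 HLA-B HiBiT myoblasts, dexamethasone-free growth medium + 4 ng/ml IFN-b; compounds pinned 1 h after seeding, […] from 46 uM; 24 h, 37 C, 5% CO2; lytic HiBiT detection, 10 min RT, luminescence.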
In general terms: qHTS replaces the single test concentration by a dilution series.

Experiment [2] in a line: qHTS for inhibitors of adenylyl cyclases using a fission yeast platform: a pilot screen against the NCATS LOPAC library (AID 1347410).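 Further: plate controls were DMSO vehicle for no effect and DPI positive control for full effect.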 In outline: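 Read-out: fbp1-GFP fluorescence by laser scanning cytometry (488 nm laser), a gain of signal when AC/cAMP-PKA signalling is inhibited. Strain CHP2027 expressing AC9, GNAS and PDE4D2; compounds at up to 57 µM; 18 h, 30C.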
Experiment [3] deals with Protein phosphatase 1D (Homo sapiens) (UniProt O15297). The experiment can be described thus: Rhodamine-PBP qHTS Assay for Modulators of WT P53-Induced Phosphatase 1 (WIP1) (AID 1347425). Further: % of control where 0% means no effect. In outline: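 WIP1 (5 nM final) was preincubated with compound for 1 hour at room temperature. It then dephosphorylated 10 uM VEPPL-pS-QETFS peptide in Tris-HCl pH 7.5 with 30 mM MgCl2. Released Pi was detected by 10 uM Rh-PBP fluorescence (ex 525/em 598 nm) read at 1-min intervals for 11 min, as delta f1 - f0.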

A short description of experiment [4]: Validation qHTS assay for inhibitors of Activation Induced Cytidine Deaminase (AID): UDG Counterscreen signal (AID 1347427). Further: 0% is about no effect. A digest of the protocol: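 Counterscreen read of UDG activity (2 U/mL, 4/3x) in the FRET deamination format with AID (1 uM, 4/3x), DJC20/DJC23 substrates (250 nM, 4x), 4 h at room temperature. NaOH stop, fluorescence at 560 ex/665 em.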

Experiment [5] addresses Single-stranded DNA cytosine deaminase (Homo sapiens) (UniProt Q9GZX7). The experiment in a line: Validation qHTS assay for inhibitors of Activation Induced Cytidine Deaminase (AID): AID signal (AID 1347429). Further: on the % scale 0 is the no-effect control and ±100 the full control effect. In outline: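 AID and UDG were combined and compounds added at final up to 114 uM, then DJC20/DJC23 FRET substrate was added for 4 hr at room temperature. NaOH was then added for 30 min before fluorescence was read at 540/590 nm.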

Experiment [6] in a line: Primary qHTS for inhibitors of La Crosse Virus (LACV) - induced cell death in SH-SY5Y cells (AID 1508616).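 Further: top concentration of the series differs between compounds; 0% = infected DMSO wells and 100% = uninfected DMSO wells; higher means more rescue of cells from virus-induced death.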 A digest of the protocol:
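Luminescent ATP readout (ATPLite 1step, 5 min room temperature) measured rescue from LACV-induced death after 6 days of infection at 0.01 MOI; normalized to infected DMSO wells and uninfected DMSO wells.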

Experiment [7] in a line: Primary qHTS for small molecule stabilizers of the endoplasmic reticulum resident proteome: Secreted ER Calcium Modulated Protein (SERCaMP) assay (AID 1508630). Further: potency means the concentration at half of the fitted maximal effect. A digest of the protocol: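 GLuc-SERCaMP-expressing SH-SY5Y cells, pretreated 16 h with compound, are challenged with thapsigargin to empty ER calcium stores; after 4 h, coelenterazine is added directly to the medium and luminescence is imaged.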

Experiment [8] concerns the target Cytochrome P450 2D6 (Homo sapiens) (UniProt P10635). The experiment can be described thus: Cytochrome P450 family 2 subfamily D member 6 (CYP2D6) small molecule antagonists: luciferase biochemical (cell-free) qHTS assay (AID 1645840; active means well fitted curve in the direction sought with a large enough effect in the repeat runs; an effect the other way counts as inactive or inconclusive; further: nearly all actives have a fitted effect of over 55% in size; further: potency means the concentration at half of the fitted maximal effect). A digest of the protocol: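 P450-Glo luminescent screen: recombinant CYP2D6 enzyme–proluciferin substrate mix preincubated with compound 10 min at room temperature, then NADPH regeneration added for 1 h at room temperature. Detection reagent added for 20 min; luciferin light read as relative luminescence units.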

In experiment [9] the target is Cytochrome P450 2C9 (Homo sapiens) (UniProt P11712). The experiment in a line: Cytochrome P450 family 2 subfamily C member 9 (CYP2C9) small molecule antagonists: luciferase biochemical (cell-free) qHTS assay (AID 1645842; active means well fitted curve in the direction sought with a large enough effect in the repeat runs; an effect the other way counts as inactive or inconclusive; further: nearly all actives have a fitted effect of over 55% in size; further: potency means the concentration at half of the fitted maximal effect). In outline:
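Luminescence, after 20 min with luciferin detection reagent, reflected CYP2C9 turnover during a 1 h NADPH-driven reaction at 37C. Enzyme-substrate mix contained 0.4% bovine serum albumin and was preincubated with compound 10 min at room temperature.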

A further experiment addresses Papain (Carica papaya) (UniProt P00784). The experiment in a line: Primary qHTS assay for inhibitors of the protease papain (AID 1645873).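 Further: papain turnover of Z-FR-AMC read as the AMC fluorescence gain over 10 min; series mostly up to about 50 µM; on the % scale 0 is the no-effect control and ±100 the full control effect.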
A short description of experiment [10]: Primary qHTS for inhibitors of nuclear receptor binding SET domain protein 2 (NSD2) in an isogenic RCH-ACV NSD2 p.E1099K mutant (9B) (AID 1645876). Further: nearly all actives have a fitted effect of over 70% in size. Further: potency means the concentration at half of the fitted maximal effect.
Experiment [11] addresses Protein phosphatase 1D (Homo sapiens) (UniProt O15297). The experiment in a line: RapidFire Mass Spectrometry qHTS Assay for Modulators of WT P53-Induced Phosphatase 1 (WIP1) (AID 1347424).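 Further: amount of dephosphorylated VEPPL-S-QETFS peptide product formed by WIP1; series mostly up to about 63 µM; plate controls were DMSO wells for no effect and GSK830371 inhibitor control at 10 µM for full effect.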 A digest of the protocol: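 WIP1 (10 nM final) was preincubated 1 h at room temperature with compounds in Tris-HCl pH 7.5, 30 mM MgCl2, TCEP, EGTA, BSA; 2 uM VEPPL-pS-QETFS phosphopeptide was added for 5 min, quenched with formic acid, and dephosphorylated product quantified by RapidFire MS.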

Experiment [12] concerns the target Calcium and integrin-binding protein 1 (Homo sapiens) (UniProt Q99828). The experiment in a line: Primary qHTS for Identification of Calcium Integrin Binding Protein 1 (CIB1) Competitor (AID 1508620).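 Further: GST tagged CIB1 binding a fluorescein labelled alphaIIb integrin peptide tracer; top concentration of the series differs between compounds; on the % scale 0 is the no-effect control and ±100 the full control effect.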 In outline:
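Fluorescence polarization competition: CIB1-GST (1 uM final) preincubated with compound 15 min at room temperature, then FITC-labeled alphaIIb peptide (100 nM final) added for another 15 min. Polarization read at Ex 480/Em 540.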

Experiment [13] in a line: qHTS to identify inhibitors of the type 1 interferon - major histocompatibility complex class I in skeletal muscle: primary screen against the NCATS LOPAC collection (AID 1347405). In outline:
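Immortalized human C25cl48 myoblasts with HiBiT knocked into endogenous HLA-B*08:01 were stimulated with 4.0 ng/ml IFN-beta and given compounds in a 7-point, 1:4.3 titration from 46 uM final; after 24 hrs, lytic HiBiT luminescence was read.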

In experiment [14] the target is Calcium and integrin-binding protein 1 (Homo sapiens) (UniProt Q99828). The experiment can be described thus: Validation qHTS for Identification of Calcium Integrin Binding protein 1 (CIB1) Competitor (AID 1508618). Further: on the % scale 0 is the no-effect control and ±100 the full control effect. In outline:
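Fluorescence polarization with 1 uM CIB1-GST and 100 nM FITC-alphaIIb peptide in HEPES pH 7.4, NaCl, 5 mM CaCl2, Tween20. Compounds at up to 114 uM final, preincubated with protein 15 min; read after 15 min more at RT.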

Experiment [15] in a line: A High-Content qHTS Against Drug Library for the Identification of Small Molecules that Inhibit DYT1 Early Onset Primary Dystonia-Associated Cell Pathology (AID 1645839; calls by dose curve; further: series mostly up to about 46 µM). A digest of the protocol: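 Readout: %pathology, the punctate EGFP-TorsinA distribution from imaging, as the primary channel and cell count as the toxicity counterscreen. HEK293 Flp-In cells expressing delE TorsinA were induced with tetracycline and treated with compound for 48 h.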

Experiment [16] can be described thus: Cell Viability qHTS for small molecule stabilizers of the endoplasmic reticulum resident proteome (AID 1508629). The following applies: cell viability counter-screen, 100 nM thapsigargin for final 4 h.
Experiment [17] in a line: qHTS to identify inhibitors of the type 1 interferon - major histocompatibility complex class I in skeletal muscle: primary screen against the NCATS Mechanism Interrogation Plate v5.0 (MIPE) Libary (AID 1347411).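 Further: plate controls were vehicle for no effect and reference inhibitor for full effect; nearly all actives have a fitted effect of over 65% in size.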 A digest of the protocol:
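Immortalized human C25cl48 myoblasts with HiBit knocked into endogenous HLA-B*08:01 were stimulated with 4.0 ng/ml IFN-beta and exposed to compounds (11-point 1:3 titration, top 46 uM final) for 24 hrs at 37 C; HiBiT lytic luminescence measured.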

Consider eleven compounds from PubChem BioAssay (NCATS).

SMILES strings stand for the structures. Several values for one entry are separate records, joined by “and”; a condition that tells them apart may be missing. Identical values can stand only once. Values without a mark were called inactive. Results filed as inconclusive are left out. Activity calls are given as the source filed them. Unless noted, the call rests on the fitted dose curve; in most records, active means well fitted curve in the direction sought with a large enough effect; inconclusive means small, poorly fitted or top-dose-only effect, or another doubt; inactive means no such curve, though single readings can be large; an effect the other way counts as inactive or inconclusive.

Sequence of Single-stranded DNA cytosine deaminase (Homo sapiens) (Q9GZX7 whole entry, looked up): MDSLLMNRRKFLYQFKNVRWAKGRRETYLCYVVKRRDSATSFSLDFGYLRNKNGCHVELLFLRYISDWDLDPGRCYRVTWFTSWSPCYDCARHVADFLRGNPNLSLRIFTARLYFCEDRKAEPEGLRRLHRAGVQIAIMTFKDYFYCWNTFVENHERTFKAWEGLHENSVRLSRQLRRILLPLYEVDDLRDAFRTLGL
Sequence of Protein phosphatase 1D (Homo sapiens) (O15297 whole entry, looked up): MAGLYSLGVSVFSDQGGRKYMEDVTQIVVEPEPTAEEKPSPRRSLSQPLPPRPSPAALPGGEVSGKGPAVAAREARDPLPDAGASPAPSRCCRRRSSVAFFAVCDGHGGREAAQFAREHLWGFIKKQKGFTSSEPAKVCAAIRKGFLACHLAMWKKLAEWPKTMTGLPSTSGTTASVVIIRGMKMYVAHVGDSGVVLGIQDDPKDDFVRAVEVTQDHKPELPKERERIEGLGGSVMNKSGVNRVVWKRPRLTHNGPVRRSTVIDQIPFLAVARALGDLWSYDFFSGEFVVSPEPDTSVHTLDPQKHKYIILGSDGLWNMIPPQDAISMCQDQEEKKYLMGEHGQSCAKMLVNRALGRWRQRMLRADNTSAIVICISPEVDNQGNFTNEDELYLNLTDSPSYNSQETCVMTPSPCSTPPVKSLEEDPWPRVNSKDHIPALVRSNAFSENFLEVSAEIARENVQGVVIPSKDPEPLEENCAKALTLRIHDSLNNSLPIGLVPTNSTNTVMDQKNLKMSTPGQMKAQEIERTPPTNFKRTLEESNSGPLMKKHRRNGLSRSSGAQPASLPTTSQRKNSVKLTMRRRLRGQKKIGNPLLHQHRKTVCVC
Sequence of Papain (Carica papaya) (P00784 whole entry, looked up, the tested form may be a part): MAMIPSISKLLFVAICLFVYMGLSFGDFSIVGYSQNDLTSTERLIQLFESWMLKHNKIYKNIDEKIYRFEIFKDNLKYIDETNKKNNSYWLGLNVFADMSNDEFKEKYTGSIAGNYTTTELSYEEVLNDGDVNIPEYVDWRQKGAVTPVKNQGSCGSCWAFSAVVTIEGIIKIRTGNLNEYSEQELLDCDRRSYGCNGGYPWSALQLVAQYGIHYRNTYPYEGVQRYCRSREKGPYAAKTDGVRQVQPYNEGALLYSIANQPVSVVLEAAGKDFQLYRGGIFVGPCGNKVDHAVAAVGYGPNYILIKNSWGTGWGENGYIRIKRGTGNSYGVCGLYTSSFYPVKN
Sequence of Calcium and integrin-binding protein 1 (Homo sapiens) (Q99828 whole entry, looked up): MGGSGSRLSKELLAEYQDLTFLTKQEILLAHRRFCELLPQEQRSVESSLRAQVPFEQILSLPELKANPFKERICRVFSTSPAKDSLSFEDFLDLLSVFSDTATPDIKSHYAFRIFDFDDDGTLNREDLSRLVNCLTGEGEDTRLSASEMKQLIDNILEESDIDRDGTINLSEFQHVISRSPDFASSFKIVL
Sequence of Cytochrome P450 2C9 (Homo sapiens) (P11712 whole entry, looked up): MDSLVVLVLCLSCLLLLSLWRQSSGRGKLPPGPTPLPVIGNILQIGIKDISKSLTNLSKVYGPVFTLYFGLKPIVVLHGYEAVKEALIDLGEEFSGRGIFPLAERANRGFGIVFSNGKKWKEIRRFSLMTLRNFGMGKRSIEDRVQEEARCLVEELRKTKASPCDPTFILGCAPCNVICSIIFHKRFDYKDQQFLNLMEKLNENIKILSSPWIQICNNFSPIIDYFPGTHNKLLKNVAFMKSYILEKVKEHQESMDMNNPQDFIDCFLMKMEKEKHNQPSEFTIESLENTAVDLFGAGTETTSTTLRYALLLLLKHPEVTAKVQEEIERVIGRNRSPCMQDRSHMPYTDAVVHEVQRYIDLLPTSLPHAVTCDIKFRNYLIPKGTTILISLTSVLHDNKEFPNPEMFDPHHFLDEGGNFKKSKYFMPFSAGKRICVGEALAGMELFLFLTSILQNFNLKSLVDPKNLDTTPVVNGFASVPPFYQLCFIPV
Sequence of Cytochrome P450 2D6 (Homo sapiens) (P10635 whole entry, looked up): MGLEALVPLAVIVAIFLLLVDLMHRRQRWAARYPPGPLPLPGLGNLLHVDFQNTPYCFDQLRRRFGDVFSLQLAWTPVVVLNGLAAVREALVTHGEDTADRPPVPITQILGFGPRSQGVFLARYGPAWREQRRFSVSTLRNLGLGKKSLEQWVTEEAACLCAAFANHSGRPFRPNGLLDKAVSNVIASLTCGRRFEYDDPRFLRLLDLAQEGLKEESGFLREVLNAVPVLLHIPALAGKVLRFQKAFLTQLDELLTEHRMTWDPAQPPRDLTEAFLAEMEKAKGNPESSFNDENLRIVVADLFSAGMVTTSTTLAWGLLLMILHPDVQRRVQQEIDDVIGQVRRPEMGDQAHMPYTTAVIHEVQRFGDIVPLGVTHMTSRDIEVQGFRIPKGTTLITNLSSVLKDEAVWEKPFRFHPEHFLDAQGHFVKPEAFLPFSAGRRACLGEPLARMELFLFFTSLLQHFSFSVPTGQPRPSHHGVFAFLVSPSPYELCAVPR

For the compound `CN(C)CCCN1c2ccccc2Sc2ccc(C(F)(F)F)cc21`, the Potency entry (in [1]; in experiment [5]; in experiment [6]; in experiment [7]; in experiment [9]; in the experiment with Papain (Carica papaya)) was “inactive” throughout. In addition, the compound was called inactive in experiment [2], in [3] and in experiment [4]. Moreover, the Potency in [8] was 97.7 nM (active); in [10], 21.1 µM (active).
On to `CCCC(C(=O)OCCN(CC)CC)(c1ccccc1)c1ccccc1`, for which the compound was called inactive in experiment [2], in experiment [3] and in experiment [4]. The Potency entry (in experiment [11]; in experiment [5]; in experiment [6]; in experiment [12]; with Papain (Carica papaya)) was “inactive” each time. Moreover, the Potency in experiment [8] is 34.7 nM (active); in experiment [9], 6.17 µM (active); in experiment [10] it was 13.3 µM (active).
With `Cc1nc2ccccn2c(=O)c1CCN1CCC(C(=O)c2ccc(F)cc2)CC1`, the Potency entry in [13], in [5], in experiment [6], in experiment [12], in experiment [7] and in experiment [15] was “inactive” in each case. For the same compound, the Potency result in experiment [9] and in experiment [10] was “inactive” throughout. Further, the outcome in experiment [2], in experiment [3], in [4] and in [14] was inactive. Further, in experiment [8], the Potency is 2190 nM (active).
As for `COC(=O)[C@H]1[C@H]2C[C@@H]3c4[nH]c5cc(OC)ccc5c4CCN3C[C@H]2C[C@@H](OC(=O)c2cc(OC)c(OC)c(OC)c2)[C@@H]1OC`, the compound was classed as inactive in experiment [2], in [3], in experiment [4] and in experiment [14]. For the same compound, the Potency result in experiment [5], in experiment [6], in experiment [12] and in experiment [10] was “inactive” in each case. For the same compound, in experiment [8], the Potency was 15500 nM (active).
On to `CCCCNC(=O)NS(=O)(=O)c1ccc(C)cc1`, for which the outcome in [2], in [3] and in experiment [14] was inactive. Moreover, the Potency result (in experiment [5]; in [6]; in [12]; in experiment [7]; in experiment [8]; in the experiment with Papain (Carica papaya)) was “inactive” in each case. Also, the Potency result in experiment [10] was “inactive”.
As for `CC(C)(C)c1ccc(C(=O)CCCN2CCC(OC(c3ccccc3)c3ccccc3)CC2)cc1`, the Potency result (in [1]; in experiment [5]; in experiment [6]; in experiment [12]; in experiment [7]; in the experiment with Papain (Carica papaya)) was “inactive” in each case. The call in experiment [2], in experiment [3] and in experiment [14] was inactive. Besides, the Potency in experiment [10] was 11.9 µM (active).
Consider `CCCCOCCOCCOCc1cc2c(cc1CCC)OCO2`, for which the Potency result in experiment [1], in [6], in [12], in experiment [7] and in experiment [10] was “inactive” throughout. Moreover, the compound was called inactive in experiment [3]. Further, the Potency in experiment [8] is 1.56 µM (active) and 1.74 µM (active); in experiment [9], 340 nM (active) and 123 nM (active).
Consider `NC(=Nc1ccccc1)Nc1ccccc1`, for which the Potency result in experiment [1], in [11], in experiment [6], in experiment [12], in experiment [15] and in [9] was “inactive” each time. The call in experiment [3] was inactive. For the same compound, the max response in experiment [16] was 21.8%. The Potency was 3.16 µM (active) in experiment [7]; 461 nM (active) and 1.55 µM (active) in experiment [8].
For the compound `CC(C)NCC(O)c1cc(O)cc(O)c1` (stereo not given), the Potency entry in experiment [13], in experiment [11], in [5], in [6], in [7] and in experiment [9] was “inactive” each time. The Potency entry (in the experiment with Papain (Carica papaya); in experiment [10]) was “inactive” each time. The compound was classed as inactive in experiment [2], in [3] and in [14].
For `COCCCC/C(=N\OCCN)c1ccc(C(F)(F)F)cc1`, the Potency entry (in experiment [13]; in experiment [5]; in [6]; in experiment [12]; in the experiment with Papain (Carica papaya)) was “inactive” each time. The call in experiment [2], in experiment [3], in experiment [4] and in experiment [14] was inactive. For the same compound, the values for the Potency in experiment [8] and in experiment [9] were 977 nM (active) and 11 µM (active), respectively.
Consider `Cc1cc(C)c(/C=C2\C(=O)Nc3ccccc32)[nH]1`, for which the result in experiment [2], in experiment [3] and in experiment [4] was inactive. Besides, the Potency result (in experiment [17]; in experiment [6]; in experiment [12]; in experiment [15]; in experiment [8]; in the experiment with Papain (Carica papaya)) was “inactive” throughout. Moreover, the Potency result in experiment [10] was “inactive”. In addition, in [9], the Potency is 9.77 µM (active).
